In the supplement of paper PMC10849652:
About 7,900 targets were measured; listed, in parts, are those with a hit and a random draw of the rest. About 0.6% of all pairs of compound and target were hits. A number with no mark means an inactive call.

Key:
Assay in all cases: log2 fold change, soluble protein after heating vs DMSO (PISA); higher = thermal stabilisation; K562 cells, 10 uM, 30 min; active = over 0.2 and 3.5 SD of the protein, either way, in both replicates (recomputed)
bafetinib = compound: Cc1ccc(NC(=O)c2ccc(CN3CC[C@H](N(C)C)C3)c(C(F)(F)F)c2)cc1Nc1nccc(-c2cncnc2)n1 [bafetinib]
Method in brief: (§1)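 Soluble protein was defined as the supernatant after 21,000xg for 90 min. It came from K562 cells at 2×10^6 cells/mL given 10 μM compound for 30 min, heated in aliquots for 3 min across 48°C-58°C, pooled, and extracted in PBS with 0.5% NP-40 at 4°C, and was quantified by TMTpro 16plex LC-MS/MS with equalised channel sums. Thermal stability against control samples, from duplicates, is reported as log2 fold change.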

[1] = compound: Cc1cccc(CC(=O)N2CCc3c2ccc(-c2cn(C)c4ncnc(N)c24)c3F)n1
Method in brief: as §1

nilotinib = compound: Cc1cn(-c2cc(NC(=O)c3ccc(C)c(Nc4nccc(-c5cccnc5)n4)c3)cc(C(F)(F)F)c2)cn1 [nilotinib]
Method in brief: as §1

[2] = compound: Cc1nc(Nc2n[nH]c3c2CN(C(=O)N[C@H](CN(C)C)c2ccccc2)C3(C)C)c2sccc2n1
Method in brief: as §1

[3] = compound: Cc1ncc(-c2ccnc(Nc3ccc(S(C)(=O)=O)cc3)n2)n1C(C)C
Method in brief: as §1

[4] = compound: Cn1cc(-c2ccc3c(c2)CCN3C(=O)Cc2cccc(C(F)(F)F)c2)c2c(N)ncnc21
Method in brief: as §1

[5] = compound: Cn1cc(-c2ccc3nnc(C(F)(F)c4ccc5ncccc5c4)n3n2)cn1
Method in brief: as §1

tipifarnib = compound: Cn1cncc1[C@@](N)(c1ccc(Cl)cc1)c1ccc2c(c1)c(-c1cccc(Cl)c1)cc(=O)n2C [tipifarnib]
Method in brief: as §1

mubritinib = compound: FC(F)(F)c1ccc(/C=C/c2nc(COc3ccc(CCCCn4ccnn4)cc3)co2)cc1 [mubritinib]
Method in brief: as §1

[6] = compound: NC(=O)Nc1cc(-c2cccc(F)c2)sc1C(=O)N[C@H]1CCCNC1
Method in brief: as §1

[7] = compound: NC(=O)c1cnc(N[C@@H]2CCCC[C@@H]2N)nc1Nc1cccc(-n2nccn2)c1
Method in brief: as §1

[8] = compound: NC1(c2ccc(-c3nc4ccn5c(=O)[nH]nc5c4cc3-c3ccccc3)cc2)CCC1
Method in brief: as §1

[9] = compound: NCC(=O)Nc1ccc(-n2nc(C(F)(F)F)cc2-c2ccc3c(ccc4ccccc43)c2)cc1
Method in brief: as §1

entinostat = compound: Nc1ccccc1NC(=O)c1ccc(CNC(=O)OCc2cccnc2)cc1 [entinostat]
Method in brief: as §1

vorinostat = compound: O=C(CCCCCCC(=O)Nc1ccccc1)NO [vorinostat]
Method in brief: as §1

citarinostat = compound: O=C(CCCCCCNC(=O)c1cnc(N(c2ccccc2)c2ccccc2Cl)nc1)NO [citarinostat]
Method in brief: as §1

silmitasertib = compound: O=C(O)c1ccc2c(c1)nc(Nc1cccc(Cl)c1)c1ccncc12 [silmitasertib]
Method in brief: as §1

[10] = compound: O=C1NC(=O)C(c2cnc3ccccn23)=C1c1cn2c3c(cc(F)cc13)CN(C(=O)N1CCCCC1)CC2
Method in brief: as §1

[11] = compound: c1cc(OCCN2CCCCC2)cc(-c2n[nH]c3ccc(-c4nnc[nH]4)cc23)c1
Method in brief: as §1

dasatinib = compound: Cc1nc(Nc2ncc(C(=O)Nc3c(C)cccc3Cl)s2)cc(N2CCN(CCO)CC2)n1 [dasatinib]
Method in brief: as §1

Chain of UniProt Q70SY1 (Q70SY1 whole entry, looked up): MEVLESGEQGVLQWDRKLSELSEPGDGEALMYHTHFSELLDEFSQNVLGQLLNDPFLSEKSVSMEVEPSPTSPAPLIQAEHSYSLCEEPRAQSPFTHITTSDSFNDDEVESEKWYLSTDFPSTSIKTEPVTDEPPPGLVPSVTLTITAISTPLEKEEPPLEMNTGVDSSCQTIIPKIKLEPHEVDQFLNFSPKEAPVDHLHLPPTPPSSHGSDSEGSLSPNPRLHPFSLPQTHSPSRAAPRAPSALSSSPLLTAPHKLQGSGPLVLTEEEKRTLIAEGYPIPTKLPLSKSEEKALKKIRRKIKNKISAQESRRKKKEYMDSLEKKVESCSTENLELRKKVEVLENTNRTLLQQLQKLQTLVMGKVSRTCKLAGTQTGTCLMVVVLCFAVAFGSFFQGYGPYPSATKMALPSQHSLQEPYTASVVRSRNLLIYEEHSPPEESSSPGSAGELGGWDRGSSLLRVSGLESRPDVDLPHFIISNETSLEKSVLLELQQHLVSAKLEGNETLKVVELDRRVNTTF
Chain of UniProt P30305 (P30305 whole entry, looked up): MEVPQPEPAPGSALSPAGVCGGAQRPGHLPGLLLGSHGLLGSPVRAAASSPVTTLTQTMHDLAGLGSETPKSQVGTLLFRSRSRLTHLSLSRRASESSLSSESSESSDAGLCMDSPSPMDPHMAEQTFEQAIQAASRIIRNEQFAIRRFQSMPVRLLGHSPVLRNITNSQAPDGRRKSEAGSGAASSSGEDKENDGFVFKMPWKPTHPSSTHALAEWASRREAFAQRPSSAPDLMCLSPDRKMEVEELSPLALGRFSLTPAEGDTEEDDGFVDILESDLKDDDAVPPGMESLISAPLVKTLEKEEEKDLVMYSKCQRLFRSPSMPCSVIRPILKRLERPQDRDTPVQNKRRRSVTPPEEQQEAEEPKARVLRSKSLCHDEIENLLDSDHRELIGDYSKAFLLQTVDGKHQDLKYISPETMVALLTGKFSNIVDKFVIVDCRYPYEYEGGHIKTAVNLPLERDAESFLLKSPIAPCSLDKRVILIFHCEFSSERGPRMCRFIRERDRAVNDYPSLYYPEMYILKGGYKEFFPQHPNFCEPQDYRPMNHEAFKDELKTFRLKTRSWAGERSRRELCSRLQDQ
Chain of UniProt Q8N668 (Q8N668 whole entry, looked up): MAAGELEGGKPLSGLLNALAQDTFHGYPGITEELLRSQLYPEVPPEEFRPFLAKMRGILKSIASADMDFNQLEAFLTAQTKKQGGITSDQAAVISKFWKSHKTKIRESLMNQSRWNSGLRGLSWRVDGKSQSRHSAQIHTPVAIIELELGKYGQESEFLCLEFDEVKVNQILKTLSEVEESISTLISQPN
Chain of UniProt Q9UK58 (Q9UK58 whole entry, looked up): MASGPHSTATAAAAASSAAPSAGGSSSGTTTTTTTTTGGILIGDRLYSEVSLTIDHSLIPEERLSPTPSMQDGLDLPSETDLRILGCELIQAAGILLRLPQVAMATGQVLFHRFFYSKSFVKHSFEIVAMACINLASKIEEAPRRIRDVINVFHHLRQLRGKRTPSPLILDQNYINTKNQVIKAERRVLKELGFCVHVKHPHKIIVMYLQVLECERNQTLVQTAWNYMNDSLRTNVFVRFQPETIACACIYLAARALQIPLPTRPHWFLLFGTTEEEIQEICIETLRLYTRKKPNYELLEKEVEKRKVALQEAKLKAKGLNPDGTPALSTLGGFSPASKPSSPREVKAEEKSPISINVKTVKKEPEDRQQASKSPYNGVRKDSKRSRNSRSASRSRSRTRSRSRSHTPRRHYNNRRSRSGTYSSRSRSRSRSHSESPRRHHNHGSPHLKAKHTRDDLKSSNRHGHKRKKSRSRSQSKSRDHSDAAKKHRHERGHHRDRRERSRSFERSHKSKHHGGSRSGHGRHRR
Chain of UniProt Q2TAC2 (Q2TAC2 whole entry, looked up): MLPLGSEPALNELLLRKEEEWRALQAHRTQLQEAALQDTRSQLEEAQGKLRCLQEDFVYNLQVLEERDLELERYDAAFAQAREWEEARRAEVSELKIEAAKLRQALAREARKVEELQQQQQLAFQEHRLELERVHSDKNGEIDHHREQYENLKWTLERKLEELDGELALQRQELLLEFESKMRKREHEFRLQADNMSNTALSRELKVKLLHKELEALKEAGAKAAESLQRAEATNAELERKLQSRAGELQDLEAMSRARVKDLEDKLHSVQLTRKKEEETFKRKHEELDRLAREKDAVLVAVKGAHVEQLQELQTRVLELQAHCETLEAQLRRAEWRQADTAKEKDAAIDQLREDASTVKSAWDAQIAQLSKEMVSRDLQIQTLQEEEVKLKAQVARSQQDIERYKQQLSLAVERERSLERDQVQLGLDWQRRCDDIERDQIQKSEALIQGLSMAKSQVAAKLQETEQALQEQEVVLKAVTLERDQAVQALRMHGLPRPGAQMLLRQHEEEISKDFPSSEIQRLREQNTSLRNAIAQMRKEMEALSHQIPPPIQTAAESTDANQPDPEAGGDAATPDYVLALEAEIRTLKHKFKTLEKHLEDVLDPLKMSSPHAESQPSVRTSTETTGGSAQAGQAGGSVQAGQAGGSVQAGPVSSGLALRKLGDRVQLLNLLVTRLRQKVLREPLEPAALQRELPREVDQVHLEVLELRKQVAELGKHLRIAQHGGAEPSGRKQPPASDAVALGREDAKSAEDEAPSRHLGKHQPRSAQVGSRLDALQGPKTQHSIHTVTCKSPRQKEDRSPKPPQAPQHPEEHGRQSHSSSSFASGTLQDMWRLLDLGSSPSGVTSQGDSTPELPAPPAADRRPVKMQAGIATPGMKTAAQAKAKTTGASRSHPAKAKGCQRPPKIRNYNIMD
Chain of UniProt Q8WUD6 (Q8WUD6 whole entry, looked up): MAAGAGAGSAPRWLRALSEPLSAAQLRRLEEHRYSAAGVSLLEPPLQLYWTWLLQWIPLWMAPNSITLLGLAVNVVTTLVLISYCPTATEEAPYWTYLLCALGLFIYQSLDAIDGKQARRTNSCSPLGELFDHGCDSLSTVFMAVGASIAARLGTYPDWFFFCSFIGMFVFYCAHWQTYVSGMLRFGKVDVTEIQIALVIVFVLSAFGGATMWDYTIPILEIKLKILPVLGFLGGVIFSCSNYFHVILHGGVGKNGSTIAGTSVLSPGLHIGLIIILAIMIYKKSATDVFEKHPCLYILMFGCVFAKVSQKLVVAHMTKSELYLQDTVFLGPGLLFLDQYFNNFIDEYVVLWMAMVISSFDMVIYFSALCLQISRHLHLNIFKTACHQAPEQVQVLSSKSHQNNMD
Chain of UniProt Q86X95 (Q86X95 whole entry, looked up): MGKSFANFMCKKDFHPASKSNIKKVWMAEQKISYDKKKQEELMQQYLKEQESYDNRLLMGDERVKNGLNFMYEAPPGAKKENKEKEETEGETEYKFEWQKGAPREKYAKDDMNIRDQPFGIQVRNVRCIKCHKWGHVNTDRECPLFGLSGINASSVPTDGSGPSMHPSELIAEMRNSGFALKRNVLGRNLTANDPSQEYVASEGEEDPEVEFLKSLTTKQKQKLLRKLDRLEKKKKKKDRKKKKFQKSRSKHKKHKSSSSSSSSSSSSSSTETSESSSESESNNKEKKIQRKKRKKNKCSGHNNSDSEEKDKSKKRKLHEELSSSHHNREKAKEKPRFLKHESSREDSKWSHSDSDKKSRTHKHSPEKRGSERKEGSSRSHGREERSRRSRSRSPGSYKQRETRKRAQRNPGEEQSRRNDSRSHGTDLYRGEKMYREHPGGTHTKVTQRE
Chain of UniProt Q14746 (Q14746 whole entry, looked up): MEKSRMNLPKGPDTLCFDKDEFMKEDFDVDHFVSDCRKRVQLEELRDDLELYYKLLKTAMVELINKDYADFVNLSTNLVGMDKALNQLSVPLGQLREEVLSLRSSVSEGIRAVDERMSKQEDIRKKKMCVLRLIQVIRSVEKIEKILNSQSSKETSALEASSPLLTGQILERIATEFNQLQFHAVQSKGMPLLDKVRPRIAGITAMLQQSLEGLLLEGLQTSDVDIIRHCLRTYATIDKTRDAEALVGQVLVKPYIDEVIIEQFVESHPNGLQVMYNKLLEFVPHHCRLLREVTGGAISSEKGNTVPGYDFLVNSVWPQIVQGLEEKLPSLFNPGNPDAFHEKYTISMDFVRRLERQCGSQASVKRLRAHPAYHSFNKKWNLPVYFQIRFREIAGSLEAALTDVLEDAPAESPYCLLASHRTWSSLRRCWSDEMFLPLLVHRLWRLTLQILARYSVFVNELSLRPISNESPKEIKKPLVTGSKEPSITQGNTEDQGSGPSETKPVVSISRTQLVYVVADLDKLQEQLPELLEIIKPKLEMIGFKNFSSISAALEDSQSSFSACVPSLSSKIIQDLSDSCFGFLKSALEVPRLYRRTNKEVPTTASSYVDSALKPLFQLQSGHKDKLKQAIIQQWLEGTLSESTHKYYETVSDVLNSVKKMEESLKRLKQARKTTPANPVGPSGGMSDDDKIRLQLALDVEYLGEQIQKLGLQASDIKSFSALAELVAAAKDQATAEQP
Chain of UniProt Q53ET0 (Q53ET0 whole entry, looked up): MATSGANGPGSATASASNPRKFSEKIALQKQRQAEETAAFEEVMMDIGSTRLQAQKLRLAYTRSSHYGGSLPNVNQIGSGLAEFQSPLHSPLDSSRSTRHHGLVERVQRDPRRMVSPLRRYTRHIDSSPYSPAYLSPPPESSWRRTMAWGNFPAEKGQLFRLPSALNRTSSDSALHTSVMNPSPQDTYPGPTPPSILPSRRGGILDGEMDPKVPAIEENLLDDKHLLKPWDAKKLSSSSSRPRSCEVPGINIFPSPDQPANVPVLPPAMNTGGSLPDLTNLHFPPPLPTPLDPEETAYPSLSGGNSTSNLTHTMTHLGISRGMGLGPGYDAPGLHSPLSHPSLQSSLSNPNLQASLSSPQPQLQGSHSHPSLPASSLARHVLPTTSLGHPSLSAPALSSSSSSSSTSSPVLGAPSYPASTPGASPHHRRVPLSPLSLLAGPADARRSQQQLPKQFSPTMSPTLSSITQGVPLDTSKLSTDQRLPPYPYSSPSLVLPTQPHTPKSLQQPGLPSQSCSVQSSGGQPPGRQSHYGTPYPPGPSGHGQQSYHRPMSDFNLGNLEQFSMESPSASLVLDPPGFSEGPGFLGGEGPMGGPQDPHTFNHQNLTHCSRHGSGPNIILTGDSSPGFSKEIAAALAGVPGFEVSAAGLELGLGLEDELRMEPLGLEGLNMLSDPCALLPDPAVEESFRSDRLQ

Row | Target | log2 fold change (bafetinib) | log2 fold change [1] | log2 fold change (nilotinib) | log2 fold change [2] | log2 fold change [3] | log2 fold change [4] | log2 fold change [5] | log2 fold change (tipifarnib) | log2 fold change (mubritinib) | log2 fold change [6] | log2 fold change [7] | log2 fold change [8] | log2 fold change [9] | log2 fold change (entinostat) | log2 fold change (vorinostat) | log2 fold change (citarinostat) | log2 fold change (silmitasertib) | log2 fold change [10] | log2 fold change [11] | log2 fold change (dasatinib)
1 | CDC25B isoform 4 (UniProt P30305) | 0.081 | -0.022 | -0.513 (active) | -0.051 | -0.206 | 0.095 | -0.03 | 0.022 | 0.074 | -0.04 | -0.07 | -0.157 | 0.088 | 0.047 | 0.071 | 0.115 | 0.054 | 0.014 | -0.123 | 
2 | CRYM-AS1 (UniProt A6NIL9) | 0.063 | 0.048 | -0.023 | -0.426 | -0.28 | -0.015 | -0.189 |  | 0.114 | 0.038 | -0.014 | 0.27 | 0.042 | -0.101 | 0.014 | 0.021 | 0.031 | -0.076 | -0.135 | -0.108
3 | CENPE (UniProt Q02224) | 0.143 | 0.069 |  |  |  | 0.14 | -0.123 | -0.033 |  | 0.127 | 0.731 |  | 0.114 | -0.153 | -0.238 |  |  |  |  | -0.35
4 | CLPTM1L (UniProt G5E9Z2) | 0.156 | 0.176 | -0.22 | 0.099 | -0.053 | 0.037 |  |  | 0.047 | 0.139 | 0.237 | -0.175 | -0.028 | -0.012 | 0.022 |  | -0.05 | 0.445 |  | 
5 | CKS2 (UniProt P33552) | -0.021 | 0.048 | -0.008 | -0.188 | -0.222 |  |  | -0.047 | 0.325 |  | -0.021 | -0.039 |  |  | 0.28 | -0.092 | 0.065 |  | -0.071 | 0.096
6 | COMMD1 (UniProt Q8N668) | -0.162 | -0.085 | 0.009 | -0.179 | -0.057 |  | -0.087 | -0.016 | -0.069 | -0.043 |  | 0.051 | -0.069 | 0.008 | -0.032 | 0.039 | -0.021 | -0.018 | -0.065 | 
7 | CIR1 (UniProt Q86X95) | 0.001 | -0.091 |  |  |  | -0.131 | -0.06 | 0.223 | -0.113 | 0.014 | 0.061 | 0.309 | 0.018 | 0 | -0.056 | 0.06 | 0.105 | 0.067 | 0.024 | 0.079
8 | CCNT2 (UniProt O60583) |  | -0.117 | 0.105 | -0.161 | -0.462 |  | -0.219 | 0.08 | -0.209 | -0.045 | 0.042 | 0.054 |  | 0.076 | 0.223 | 0.06 | -0.06 | -0.032 | -0.089 | -0.02
9 | CNN1 (UniProt P51911) |  | 0.22 | 0.008 | 0 | 0.031 | 0.04 |  | 0.049 | 0.009 | -0.002 | -0.07 | -0.305 | -0.023 | 0.018 | -0.125 | 0.168 | 0.108 | -0.008 | -0.052 | 
10 | CASK (UniProt O14936) |  |  |  |  |  |  |  |  |  |  | 0.026 |  |  |  |  |  |  |  |  | 0.096
11 | CFAP58 (UniProt Q5T655) |  | 0.009 |  |  |  |  | -0.046 | -0.108 | 0.127 |  |  | 0.028 |  |  | 0.018 | -0.357 | -0.008 |  | 0.392 | 
12 | CRTC2 (UniProt Q53ET0) | -0.035 |  | 0.038 | 0.01 | -0.094 |  | -0.081 | -0.092 | 0.022 | -0.814 (active) | -0.001 | -0.13 | 0.038 | 0.004 |  | -0.099 | 0.092 | -0.125 | -0.143 | 
13 | CREB3L2 (UniProt Q70SY1) | 0.01 |  | 0.091 | -0.009 | -0.119 | 0.039 | -0.024 |  | 0.13 |  | -0.102 | -0.074 | 0.035 |  |  |  | 0.023 | -0.076 |  | 
14 | CS (UniProt F8VU34) | 0.044 |  |  |  |  |  |  |  |  |  |  |  |  |  |  | -0.298 |  |  | -0.393 | 
15 | CCDC57 (UniProt Q2TAC2) | -0.025 |  | -0.044 | -0.023 | -0.021 | 0.068 | -0.021 | -0.023 | 0.031 | -0.025 |  | -0.014 | -0.04 | -0.031 |  | 0.008 | -0.038 | -0.002 | -0.11 | 
16 | CHPT1 (UniProt Q8WUD6) |  | 0.197 | -0.596 | -0.029 | -0.017 | 0.011 | -0.027 | -0.192 | 0.387 | 0 | -0.039 | -0.059 |  | 0.062 | 0.066 | 0.002 | -0.042 | -0.049 | 0.019 | -0.074
17 | CARD9 (UniProt Q9H257) |  |  |  |  |  |  | 0.085 |  |  |  | 0.37 |  |  |  |  |  |  |  |  | 
18 | COG2 (UniProt Q14746) |  |  | -0.169 | -0.006 | 0.133 | -0.074 | 0.245 |  | -0.035 | -0.07 | -0.513 | -0.487 |  | 0.138 |  | 0.101 | 0.248 | -0.031 | 0.34 | -0.051
19 | CA1 (UniProt E5RIF9) | -0.042 |  |  |  |  |  |  |  |  |  |  |  | -0.029 |  |  |  |  | -0.026 |  | -0.098
20 | CLASP2 (UniProt O75122) | -0.098 |  | 0.014 | -0.278 | -0.231 | -0.155 | -0.344 | 0.045 | 0.027 |  | -0.049 | 0.046 |  |  |  | 0.143 | 0.083 |  | 0.08 | 
21 | COX17 (UniProt Q14061) |  | 0.078 | -0.091 | -0.051 | -0.162 | 0.206 | -0.034 |  | 0.038 | -0.002 | 0.017 | -0.088 | 0.052 | 0.048 | -0.077 |  | 0.119 | -0.141 |  | 0.016
22 | CEP128 (UniProt Q6ZU80) | -0.186 |  |  |  |  | -0.026 |  | -0.016 | 0.143 | -0.182 | -0.029 | 0.095 | -0.234 | -0.112 |  | -0.087 | -0.191 |  | -0.068 | 0.046
23 | CNRIP1 (UniProt Q96F85) |  |  | -0.066 | -0.071 | 0.056 |  | 0.038 | -0.075 | -0.148 |  |  | 0.258 |  |  |  |  | -0.13 | 0.738 (active) |  | 
24 | CCNL1 (UniProt Q9UK58) |  |  |  |  |  |  |  |  | 0.122 |  |  | -0.224 |  |  |  |  | -0.173 |  |  | 
25 | CCDC187, A0A1W2PQX5 |  | -0.106 | 0.318 | 0.027 | 0.104 |  | -0.056 |  |  |  | -0.147 |  |  |  | -0.042 |  |  | -0.048 |  | 
